Assay outcomes deposited in PubChem by National Center for Advancing Translational Sciences (NCATS).
Shown are actives, neighbours in structure and some others; about 0.9% of the full set was active somewhere.
Rhodamine fluor = compound autofluorescence in rhodamine spectral region; max dye-equivalent concentration, M; Rhodamine-region fluorescence, 547/598 nm, Tris buffer; active compounds read high; 59,000 tested, 0.05% active; in the data active = max dye-equivalent concentration above about 11 nM; inconclusive = between about 1.1 nM and that limit
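Intensities are converted to rhodamine-equivalent concentration using a six-point rhodamine standard on each plate. Compounds sit 15 min at room temperature in 100 mM Tris buffer, pH 8.0; read uses the 547/598 nm excitation/emission pair.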
A647 autofl = A647 region autofluorescence; Compound fluorescence, A647 channel (570/671 nm), Tris buffer; max dye-equivalent concentration, M; 59,000 tested, under 10 active; AID 592
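Tris 100 mM pH 8.0; cpd + A647 stds pin-transferred; 15 min RT; CCD imager, ex 570/em 671. Output = A647-equivalent conc. per cpd conc.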
Texas Red fluor = compound fluoresces in the Texas Red spectral region | max dye-equivalent concentration, M | AID 587 | 59,000 tested, 0.06% active | Compound fluorescence, Texas Red channel, 547/618 nm; active compounds read high; in the data active = max dye-equivalent concentration above about 10 nM; inconclusive = between about 1.1 nM and that limit
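Compound fluorescence was read after 15 min at room temperature in 100 mM Tris, pH 8.0, using 547 nm excitation and 618 nm emission across a concentration series. It was expressed as Texas Red dye-equivalent concentration from an on-plate standard curve.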
A488 autofl = compound fluoresces in the A488 spectral region | AID 591 | max dye equivalency, M | compound autofluorescence, A488 spectral region, dye equivalency; Compound Type: qHTS ECL - MLSMR | 59,000 tested, 0.1% active
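Spectroscopic profiling in the A488 region: compounds in pH 8.0 Tris (100 mM), 15 min RT, CCD imaging with 480 nm excitation and 540 nm emission; responses normalized against A488 dye standards.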
Resorufin autofl = resorufin region autofluorescence | Compound fluorescence, resorufin region 547/598 nm, buffer; active compounds read high | max dye-equivalent concentration, M | 59,000 tested, 0.04% active
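Dye-equivalent concentration values derive from comparing each well's 547/598 nm fluorescence against resorufin standards included on every plate. Incubation was 15 min at room temperature in 100 mM Tris, pH 8.0.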
Fluorescein autfl = compound autofluorescence in fluorescein spectral region | max fluorescein-equivalent concentration, M | 59,000 tested, 0.91% active | Compound autofluorescence, 480/540 nm, fluorescein-equivalent; active compounds read high | AID 593; in the data active = max fluorescein-equivalent concentration above about 10 nM; inconclusive = between about 1.1 nM and that limit
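Fluorescein stocks ranging 3 mM down to 300 nM, plus DMSO blanks, were pinned alongside compounds to build a per-plate standard curve. Buffer: 100 mM Tris, pH 8.0. Incubation 15 min, room temperature; filters 480/540 nm.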
Hits are given with their value; - = inactive; ? = inconclusive. Unless noted, the rule behind the calls is not given here.

SMILES	Rhodamine fluor	A647 autofl	Texas Red fluor	A488 autofl	Resorufin autofl	Fluorescein autfl
COC(=O)[C@@H](NC(=O)c1cc(-c2ccccc2)nc2ccccc12)c1ccccc1	-	-	-	-	-	-
C=CCOc1cccc(C2C(C(=O)c3ccc(C)o3)=C(O)C(=O)N2c2nccs2)c1 (centres undefined)	-	-	-	?	-	3.6e-08M
O=C(O)CCC/C=C\C[C@H]1[C@@H](/C=C\[C@@H](O)C2Cc3ccccc3C2)[C@H](F)C[C@H]1O	-	-	-	-	-	-
COc1ncc2nc(-c3cn(C)c4ccccc34)c(=O)n(-c3ccccc3)c2n1	-	-	-	-	-	1.5e-08M
N=C(N)SCc1cccc2c(=O)cc(-c3ccccc3)oc12	-	-	-	-	-	-
COc1ccc(OC)c(C2C3CN(C(C)C)CC=C3C(C#N)=C(N)C2(C#N)C#N)c1 (centres undefined)	-	-	-	-	-	3.24e-08M
CN1CC=C2C(C#N)=C(N)C(C#N)(C#N)C(c3cccc(Cl)c3Cl)C2C1 (centres undefined)	-	-	?	?	-	3.9e-08M
O=C(c1ccco1)[C@@H]1[C@@H]2C(=O)N(c3ccccc3)C(=O)[C@@H]2C2c3ccccc3C=CN21 (some centres undefined)	-	-	-	-	-	1.76e-08M
OC[C@@H]1O[C@@H](n2cnc3c(NCCc4ccccc4)ncnc32)[C@@H](O)[C@H]1O	-	-	-	-	-	-
COc1ccc(-c2nnc(-c3ccc(N(C)C)cc3)o2)cc1	-	-	?	-	-	-
COc1ccccc1NC(=O)CC1Nc2ccccc2NC1=O (centres undefined)	-	-	-	-	-	-
COc1ccccc1CN1CCC2(CC1)CCN(C(=O)c1ccncc1)CC2	-	-	-	-	-	1.06e-08M
O=C1CCN2C=Nc3cccc4ccc1c2c34	-	-	-	1.54e-07M	-	2.76e-06M
CCC1(C)Cc2c(C#N)c(N)sc(=S)c2CO1 (centres undefined)	-	-	-	-	-	1.03e-08M
CSc1c(C#N)c(N)c(C#N)c2c1COC(C)(C)C2	-	-	-	-	-	?
O=C(NC12CC3CC(CC(C3)C1)C2)c1cnccn1	-	-	?	-	-	1.09e-08M
COc1cccc(Nc2ncc3nc(-c4cn(C)c5ccccc45)c(=O)n(C[C@H]4CCCO4)c3n2)c1	-	-	-	-	-	1.6e-08M
Cc1ccc(C)c(S(=O)(=O)C(C#N)c2nc3ccccc3nc2N2CCCC2)c1 (centres undefined)	-	-	-	-	-	1.07e-08M
Nc1ccn([C@@H]2O[C@@H](CO)[C@@H](O)[C@H]2O)c(=O)n1	-	-	-	-	-	?
c1ccc(CC2CCN(c3nc4ccccc4n4nnnc34)CC2)cc1	-	-	-	-	-	?
Cn1c(=O)[nH]c(=O)c2c1nc(NCc1ccccc1)n2CC(O)c1ccccc1 (centres undefined)	-	-	-	?	-	3.6e-08M
CN=Cc1sc2ccccc2c1O	-	-	-	-	-	-
N#CCCn1c(=O)c(-c2cccs2)nc2cnc(Nc3ccccc3)nc21	-	-	-	-	-	?
Cc1nc(NCCCn2ccnc2)c2ccccc2n1	-	-	-	-	-	?
CNc1ncnc2ccc(-c3ccccc3C#N)cc12	-	-	-	-	-	?
SMILES	Rhodamine fluor	A647 autofl	Texas Red fluor	A488 autofl	Resorufin autofl	Fluorescein autfl
N#Cc1ccc(CN2CCC3(CCNCC3)CC2)cc1	-	-	-	-	-	-
O=C1C=CC2=C3c4cc(O)c(O)cc4C[C@@]3(O)COC2=C1O	-	-	?	-	-	?
CC(C)COc1nc2ccccc2nc1C(C#N)C(=O)NC1CCCCC1 (centres undefined)	-	-	-	?	-	7.32e-08M
COc1ccccc1C(=O)Nc1ccccn1	-	-	?	-	-	?
Cn1cccc1C(=O)N1CCC2(CCCN(c3ccncc3)C2)CC1	-	-	-	-	-	-
O=C(CN1c2cccc3cccc(c23)S1(=O)=O)N1CCOCC1	-	-	-	?	-	3.73e-08M
COc1cc(C(=O)N(CCc2ccccc2)C2CC3CCC(C2)N3C)cc(OC)c1OC (centres undefined)	-	-	?	-	-	-
CC(=O)c1c[nH]c2ccc(C)cc2c1=O	-	-	-	-	-	?
CN(C)c1ccc(-c2cncnc2Nc2ccccc2)cc1	-	-	-	-	-	?
O=c1ccn([C@@H]2O[C@@H](COP(=O)(O)OP(=O)(O)O)[C@H](O)[C@@H]2O)c(=O)[nH]1	-	-	-	-	-	?
O=C1c2ccccc2-c2onc3ccc(NCc4ccco4)c1c23	1.99e-08M	-	1.78e-08M	5.37e-08M	1.71e-08M	1.21e-06M
COc1ccc2nc(N3CCCCC3)c(C#N)cc2c1	-	-	?	-	-	1.51e-08M
Cc1cnc(CNc2cc(-c3ccccc3CN(C)C)ncn2)cn1	-	-	-	-	-	?
O=C(c1ccc(Cl)cc1)C1C2C(=O)N(c3ccccc3)C(=O)C2C2CCCN21 (centres undefined)	-	-	-	?	-	5.18e-08M
C=CCN1CCc2c(cc(O)c(O)c2Br)[C@H](c2ccccc2)C1	-	-	-	-	-	-
O=[N+]([O-])c1ccc2c(c1)Cc1cc(N=Cc3ccc4c(c3)OCO4)ccc1-2	-	-	?	-	-	-
CCn1c(CSc2nnc(-c3cccnc3)n2-c2ccccc2C)nc2cc(C(=O)O)ccc21	2.6e-07M	?	4.17e-07M	-	2.22e-07M	?
CC(C)(C)c1cc(Br)c(O)c(CN(Cc2cc(C(C)(C)C)cc(Br)c2O)C2CCCCC2)c1	-	-	-	-	-	?
Cc1ccc(C2C3CN(C(C)C)CC=C3C(C#N)=C(N)C2(C#N)C#N)cc1 (centres undefined)	-	-	-	?	-	9.97e-08M
Cn1c(=O)c(NCCO)c2c3c(cccc31)C(=O)c1ccccc1-2	8.48e-08M	-	?	1.25e-06M	5.24e-08M	2.51e-05M
CCCn1c(=NC(=O)c2ccco2)c(C(=O)OCC)cc2c(=O)n3ccccc3nc21	-	-	-	-	-	-
CCN(CC)c1ccc2cc(C(=O)Nc3cccnc3N3CCOCC3)c(=O)oc2c1	-	-	-	?	-	4.04e-08M
CCN(CC)CCC[C@H](C)Nc1c2ccc(Cl)cc2nc2ccc(OC)cc12	-	-	-	?	-	9.02e-08M
CCCOc1cc(N)ccc1C(=O)OCCN(CC)CC	-	-	-	-	-	?
CCOC(=O)c1cnc(-n2nc(C)cc2C)nc1NC	-	-	-	-	-	1.02e-08M
COc1cccc(Nc2ncc3nc(-c4cccs4)c(=O)n(C[C@H]4CCCO4)c3n2)c1	-	-	-	?	-	4.2e-08M
Cc1ccc(/C=c2\s/c(=C(/C#N)C(=O)N3CCCC3)n(Cc3ccco3)c2=O)s1	-	-	?	?	-	6.39e-08M
